Assay outcomes from PubChem.
D3 antag: D3 dopamine receptor (human) antagonism | P35462 | D3R cells, DiscoveRx beta-arrestin luminescence, antagonist mode; stronger effect = lower value | max response, negative = inhibition, % | 360,000 tested, 2.5% active | AID 652054; in the data active means max response below about -50%; further: on the % scale 0 is the no-effect control and ±100 the full control effect
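Cells expressing the human receptor were seeded at 1500 cells/well, incubated overnight at 37 degrees C in 5% CO2, then exposed to library compounds with dopamine controls for 90 minutes at 37 degrees C before luminescent detection.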
D1 ag: human D1 receptor agonism; AID 504660; 360,000 tested, 1% active; P21728; activation, % at 2 µM; HEK293 T-REx D1 cells, calcium flux, agonist mode; in the data active means activation above about 30%; further: 0% is about no effect
Target sequence (P21728 whole entry, looked up): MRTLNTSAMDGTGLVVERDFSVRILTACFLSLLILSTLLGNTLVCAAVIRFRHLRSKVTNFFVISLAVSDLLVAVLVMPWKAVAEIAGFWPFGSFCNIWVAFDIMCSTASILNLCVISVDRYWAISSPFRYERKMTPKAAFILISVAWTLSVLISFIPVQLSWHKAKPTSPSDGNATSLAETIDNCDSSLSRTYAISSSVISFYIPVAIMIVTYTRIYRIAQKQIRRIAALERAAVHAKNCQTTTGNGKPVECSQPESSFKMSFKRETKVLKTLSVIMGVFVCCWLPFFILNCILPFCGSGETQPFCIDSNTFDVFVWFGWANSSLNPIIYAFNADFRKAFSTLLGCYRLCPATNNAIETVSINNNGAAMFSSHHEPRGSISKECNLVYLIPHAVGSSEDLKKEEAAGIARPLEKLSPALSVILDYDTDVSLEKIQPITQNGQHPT
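Tetracycline-induced HEK293 TREx D1 cells, force-coupled to calcium signalling, were dye-loaded with a no-wash calcium kit. Compound was pin-added after a 10 s baseline. Fluorescence was read kinetically at 1 cycle/s for 180 s, with calcium rises flagged as agonism.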
D1 antag: antagonists of human D1 dopamine receptor; P21728; HEK293 TREx D1 cells, calcium flux, dopamine EC80; stronger effect = lower value; activity change, negative = inhibition, % at 10 µM; 360,000 tested, 3.2% active; AID 504652; in the data active means activity change below about -30%; further: on the % scale 0 is the no-effect control and ±100 the full control effect
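Allosteric or orthosteric antagonism assessed as attenuation of the calcium response to EC80 dopamine, added 180 s after compound, in induced HEK293 Trex D1 cells loaded with no-wash calcium dye.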
D3 ag: D3 dopamine receptor (human) agonism; AID 652048; max activation, %; 410,000 tested, 0.58% active; D3R DiscoveRx beta-arrestin cells, luminescence, 90 min; in the data active means max activation above about 30%; further: 0% is about no effect
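Agonist mode: compounds and dopamine controls were applied to plated cells for 90 min at 37 degrees C after an overnight attachment at 1500 cells/well. Luminescent read-out followed 30 - 60 minutes at room temperature with DiscoveRx detection reagent.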
D1 PAM: human D1 dopamine receptor positive modulation | potentiation, % at 10 µM | 360,000 tested, 0.036% active | P21728 | HEK293 TREx D1 cells, calcium flux, dopamine EC20 potentiation | AID 504651; in the data active means potentiation above about 30%; further: 0% is about no effect
* marks the source's active call; other numbers are inactive results; ! = not confirmed by another sample. An excerpt weighted towards active compounds, which were near 6% of everything screened.

`Nc1nc(NCCO)nc(N2CCCCCC2)c1[N+](=O)[O-]` gave D3 antag 0, D1 ag 3, D1 antag -1, D3 ag 0 and D1 PAM 1.
`CC(C)(C)c1ccc(Nc2nc(C#N)nc(NC3CCCC3)n2)cc1` gave D1 ag 6, D1 antag -1 and D1 PAM 4.
For Cc1[nH]c(=O)[nH]c(=O)c1NS(=O)(=O)c1ccccc1 the results were D3 antag 7, D1 ag 1, D1 antag 4, D3 ag 0 and D1 PAM 1.
Screening COc1ccccc1C(=O)Nc1nnc(SCc2cc(=O)c3ccccc3[nH]2)s1 returned D1 ag 1, D1 antag -11, D3 ag 22 and D1 PAM -4.
Screening O=C(NCCN1CCC(n2c(=O)[nH]c3ccccc32)CC1)c1cccc(Cl)c1 returned D3 antag -98* and D3 ag -12.
For COc1ccc(NC(=O)CSC2=NCCN2)cc1 the results were D3 antag -17, D1 ag 2, D1 antag -30*, D3 ag -3 and D1 PAM -6.
`CC(C)C(NC(=O)c1ccccc1F)C(=O)OCC(=O)c1ccc(F)cc1` (centres undefined) gave D3 antag 4, D1 ag 5, D1 antag -32*, D3 ag 8 and D1 PAM -13.
Screening O=C(c1ccc(Cl)c(S(=O)(=O)NCc2ccccc2)c1)N1CCN(c2ccccn2)CC1 returned D3 antag -71*, D1 ag 3, D1 antag 7, D3 ag 16 and D1 PAM -1.
Screening CCOc1cc(/C=N/N2CCN(Cc3ccccc3)CC2)ccc1O returned D3 antag -10, D1 ag 6, D1 antag -27, D3 ag -9 and D1 PAM 2.
`O=C(c1cc(S(=O)(=O)N2CCOCC2)ccc1F)N(CCc1ccccc1)Cc1ccccc1` gave D3 antag -92*, D1 ag 3, D1 antag 17, D3 ag 96* and D1 PAM 5.
Screening CCOC(=O)c1cc(-c2ccccc2)n(CC(=O)Nc2cc(Cl)c(OC)cc2OC)c1C returned D1 ag 1, D1 antag 1, D3 ag -13 and D1 PAM 0.
For O=C(NC1CCCCC1)C(c1ccccc1F)N(C(=O)c1csnn1)C1CCCC1 (centres undefined) the results were D3 antag -5, D1 ag 61*, D1 antag -23 and D3 ag -7.
Nc1nnnn1/N=C/c1ccc(N2CCCCC2)c([N+](=O)[O-])c1 was read as D3 antag -54*, D1 ag 1, D1 antag -3, D3 ag -6 and D1 PAM 0.
COc1cccc(/C=N/NC(=O)CSc2cccc3cccnc23)c1 was read as D3 antag -3, D1 ag 4, D1 antag 3, D3 ag 5 and D1 PAM -10.
`O=C(Nc1cc(C(F)(F)F)ccc1N1CCOCC1)C1=NN(c2ccccc2)C(=O)CC1` gave D3 antag 1, D1 ag 2, D1 antag -3, D3 ag -1 and D1 PAM 7.
For Cc1cccc(N2C(=O)N(c3ccccc3C)C3CS(=O)(=O)CC32)c1 (centres undefined) the results were D3 antag -53*, D1 ag 0, D1 antag 12, D3 ag -9 and D1 PAM 1.
Screening O=C(O)c1ccccc1-c1ccc(/C=C2\SC(=O)N(c3ccccc3)C2=O)o1 returned D3 antag -4, D1 ag 4, D1 antag -7, D3 ag 3 and D1 PAM 3.
Screening O=C(COc1ccccc1[N+](=O)[O-])Nc1ccc(N2CCN(C(=O)c3cccs3)CC2)cc1 returned D3 antag 73, D1 ag 3, D1 antag -2, D3 ag 34* and D1 PAM 8.
`O=C(/C=C/c1ccc(Cl)cc1Cl)NC(=S)Nc1ccc(CN2CCOCC2)cc1` gave D3 antag -83*, D1 ag 2, D1 antag -5, D3 ag -30 and D1 PAM -2.
For COc1ccc(S(=O)(=O)N2CCN(C3CC4CCC3C4)CC2)cc1 (centres undefined) the results were D3 antag -16, D1 ag 3, D1 antag -1, D3 ag -19 and D1 PAM -11.
`Cc1nccn1C[C@@H]1CCc2c(c3ccccc3n2C)C1=O` gave D3 antag -79*, D1 ag 0, D1 antag 8, D3 ag -38 and D1 PAM -6.
CCC(=O)c1cn(/C(=C\C(=O)OC(C)(C)C)CCC(OC)OC)cc1CC was read as D3 antag 11, D1 ag 0, D1 antag -8, D3 ag -1 and D1 PAM 3.
`O=C(NNC(=O)C1CCN(Cc2cccc(F)c2)CC1)c1cccc(Cl)c1` gave D3 antag -10, D1 ag 2, D1 antag -5, D3 ag -20 and D1 PAM -6.
`CCN1CCC[C@H]1CNC(=O)c1cc(S(N)(=O)=O)ccc1OC` gave D1 ag 2, D1 antag -7 and D1 PAM -4.
CCc1ccc(CN2CCC(n3nccc3NC(=O)c3cccc(F)c3)CC2)cc1 was read as D3 antag 14, D1 ag 6, D1 antag 0, D3 ag -5 and D1 PAM 15.
CC(=O)c1ccc(S(=O)(=O)NC2CC(=O)N(c3ccc(Cl)cc3)C2)cc1 (centres undefined) was read as D3 antag 6, D1 ag 13, D1 antag -34*, D3 ag -1 and D1 PAM -2.
`O=C(NCCN1CCC(n2c(=O)[nH]c3ccccc32)CC1)c1cc(F)cc(F)c1` gave D3 antag -101* and D3 ag -11.
Screening Cc1ccc(C)c(OCC(=O)OCC(=O)Nc2c(C)nn(-c3ccccc3)c2C)c1 returned D3 antag 26, D1 ag 6, D1 antag -2, D3 ag 0 and D1 PAM -4.
COc1ccc(CN2C3CCC2CC(NC(=O)c2cccc(F)c2)C3)cc1 (centres undefined) was read as D3 antag -86*, D1 ag 8, D1 antag -26, D3 ag -15 and D1 PAM -11.
`O=C(O)CC/C(=N/NC(=O)CNC(=O)C(c1ccccc1)c1ccccc1)c1ccccc1` gave D3 antag -19, D1 ag 4, D1 antag -34*, D3 ag -11 and D1 PAM -10.
COC(=O)c1ccc(OC(=O)c2cccnc2)cc1 was read as D3 antag 14, D1 ag 4, D1 antag -1, D3 ag 2 and D1 PAM -3.
